Source: PubChem
SARS PLP yeast: blocks SARS-CoV papain-like protease in a yeast assay; S. cerevisiae expressing SARS-CoV PLpro, growth rescue; Potency, µM (series often up to 32.9 µM), inactives show at the highest dose activity, positive = growth rescue, hits mostly activators; 0.19% of 330,000 active; calls by dose curve; further: potency means the concentration at half of the fitted maximal effect; 0% is about no effect; nearly all actives have a fitted effect of over 55% in size
Shiga toxin inh: blocks Shiga toxin action in Vero cells; AID 2315; Vero cells, Shiga toxin protein synthesis inhibition reporter; 9.2% of 290,000 active; inhibition, % at 38.7 µM; in the data active means inhibition mostly above about 28%, no sharp cut-off; inactive means mostly below about 43%; further: 0% is about no effect
AmpC no deterg: blocks E. coli AmpC beta-lactamase in detergent-free assay | P00811 | AmpC nitrocefin hydrolysis, absorbance 480 nm, 0.0001% Triton | Potency, µM (series often up to 57.1 µM), for inactives: at the top dose activity change, negative = inhibition, hits mostly inhibitors | 0.52% of 330,000 active;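 further: potency means the concentration at half of the fitted maximal effect; plate controls were no compound for no effect and no enzyme for full effect; nearly all actives have a fitted effect of over 20% in size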
Target sequence (P00811 whole entry, looked up): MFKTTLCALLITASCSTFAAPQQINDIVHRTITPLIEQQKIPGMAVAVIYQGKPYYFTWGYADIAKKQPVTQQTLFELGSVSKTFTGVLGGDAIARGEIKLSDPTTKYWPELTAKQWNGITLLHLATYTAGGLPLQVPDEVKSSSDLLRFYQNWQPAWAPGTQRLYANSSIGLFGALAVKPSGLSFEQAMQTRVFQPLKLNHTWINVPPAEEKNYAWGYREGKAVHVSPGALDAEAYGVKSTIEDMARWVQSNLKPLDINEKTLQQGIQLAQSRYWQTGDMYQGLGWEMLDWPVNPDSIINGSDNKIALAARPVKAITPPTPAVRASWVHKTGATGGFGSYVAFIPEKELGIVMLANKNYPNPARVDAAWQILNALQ
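20 mM phosphate pH 7.0 + 0.01% (detergent screen) or 0.0001% Triton X-100; 5.3 nM AmpC reagent; cpd preinc 15 min RT; nitrocefin (800 uM stock) to start; A480 q20 s × 4 min; Activity was normalised to no-enzyme and no-compound control wells.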
CHX counter: counter-screen hit for Shiga toxin inhibitors, cycloheximide; cell reporter, cycloheximide protein synthesis inhibition counterscreen; max response, %; 12% of 300,000 active; AID 2314; in the data active means max response mostly above about 13%, no sharp cut-off; inactive means mostly below about 14%; further: read at 38.3 µM for the half of the compounds with a filed dose; 0% is about no effect
AmpC inh detg: blocks E. coli AmpC beta-lactamase in detergent assay. Potency, µM (top dose mostly 114 µM), for the others: top-dose activity change, negative = inhibition, actives largely listed as inhibitors. AID 485294. AmpC hydrolysis of nitrocefin, absorbance 480 nm, 0.01% Triton. P00811. 0.041% of 370,000 active;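 further: potency means the concentration at half of the fitted maximal effect; 0% = no-compound wells and -100% = no-enzyme wells; nearly all actives have a fitted effect of over 25% in size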
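20 mM phosphate pH 7.0 + 0.01% (detergent screen) or 0.0001% Triton X-100; 5.3 nM AmpC reagent; cpd preinc 15 min RT; nitrocefin (800 uM stock) to start; A480 q20 s × 4 min; Activity was normalised to no-enzyme and no-compound control wells.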
AMA1 RON2 block: AMA1-RON2 (P. falciparum) interaction inhibition. AlphaScreen AMA1-biotinylated RON2 peptide binding. Potency, µM (doses to about 58.2 µM), without a hit: top-dose activity change, negative = inhibition, usual class: inhibitors. 0.2% of 360,000 active. AID 720542;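 further: potency means the concentration at half of the fitted maximal effect; 0% = vehicle wells and -100% = peptide control; nearly all actives have a fitted effect of over 45% in size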
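AMA1 (3D7) with his tag at 25 nM final met compounds first, then biotinylated RON2 peptide at 25 nM; detection used donor plus acceptor beads, 10 µg/mL apiece, read by AlphaScreen after 30 min at room temperature.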
* = called active by the depositor; u = inconclusive; x = not tested or not shown; [ ] = another dose, or the depositor's remark. Only a selection was taken, and hits are over-represented in it overall. Unless noted, the call rests on the fitted dose curve; in most records, active means well fitted curve in the direction sought with a large enough effect; inconclusive means small, poorly fitted or top-dose-only effect, or another doubt; inactive means no such curve, though single readings can be large; an effect the other way counts as inactive or inconclusive.

SMILES	SARS PLP yeast	Shiga toxin inh	AmpC no deterg	CHX counter	AmpC inh detg	AMA1 RON2 block
Cc1cc(C(=O)Nc2cnn(Cc3ccc(Cl)cc3Cl)c2)no1	-13%	35*	-15%	15*	u	-9%
O=C(CSc1cn(Cc2ccccc2)c2ccccc12)NCc1ccc(F)cc1	-2%	-13	-4%	-5	4%	-3%
CSc1ccc(Cl)c(C(=O)NC2CCCC2)c1	6%	10	-6%	-3	u	17%
C=CCNC(=O)N1CCC(n2nccc2NC(=O)CCc2ccccc2)CC1	-1%	3	0%	-3	-12%	-2%
O=C(CN(Cc1ccccc1)C1=NCCS1)c1ccc(Cl)cc1	-24%	-3	-19%	-2	-3%	-9%
COc1ccc2[nH]c(C)cc(=O)c2c1	0%	30	6%	-1	-16%	-2%
COc1ccc(C(=O)NCCSC2CCCCC2)cc1	-1%	80*	-13%	42*	-11%	35%
N=C1CCCN1CC(=O)c1ccc(Cl)cc1	-7%	19	-17%	-3	6%	8%
Cc1cc(C(=O)COC(=O)C2=NNC(=O)CC2)c(C)n1-c1ccccc1	-2%	38*	3%	29*	-3%	-15%
O=C(Nc1cccn2ncnc12)c1ccc(Cl)cc1Cl	3%	-9	-4%	-1	5%	6%
Cc1nc(C(C)NC(=O)CCc2nnc(Cc3c[nH]c4ccccc34)o2)cs1 (configuration not stated)	0%	17	13%	11	2%	17%
COc1ccc(CNC(=O)Cn2ncn3nc(-c4cccs4)cc3c2=O)cc1	x	x	x	x	-1%	x
CCOc1ccc(/C=N/NC(=O)CCC(=O)Nc2ccc(F)cc2)cc1	1%	14	-14%	3	-6%	-1%
Cc1ccc2nc(NC(=O)c3ccc(N4C(=O)CCC4=O)cc3)sc2c1	0%	51*	-20%	31*	2%	-9%
O=C1c2ccccc2NC(c2ccc(O)cc2)N1c1ccccc1 (configuration not stated)	-2%	58*	-22%	36*	-9%	0%
CC(C)NC(=S)N/N=C/c1ccc(C(C)(C)C)cc1	15%	28	-31%	21*	4%	99%
Cc1ccc(-n2nc(-c3ccc(OC(F)(F)F)cc3)cc2N)cc1C	-2%	33	-7%	15*	1%	-27%
Nn1cc(-c2ccccc2)nc1SCC(=O)Nc1cccc(S(N)(=O)=O)c1	3%	-4	-37%	2	1%	-2%
COc1ccc(CNC(=O)CN(C(=O)c2snc(C(N)=O)c2N)c2ccccc2F)cc1	4%	1	-47%	-3	u	5%
O=C(N/N=C/c1ccc(Sc2ccccn2)o1)c1cc2ccccc2cc1O	-14%	24	18µM*	22*	1%	55%
CCCC(=O)Nc1ccc2nn(-c3ccc(OC)cc3)nc2c1	-1%	x	-3%	41*	-6%	7%
O=C(NCC1CCCO1)C1CCN(C(=O)c2ccc(Br)cc2)CC1 (configuration not stated)	2%	-11	4µM*	-3	-1%	2%
COc1ccccc1N1CCN(C(=O)CN2C(=O)c3ccccc3C2=O)CC1	0%	6	19%	11	-1%	-2%
CCCOc1ccc(-c2nnc(-c3ccco3)o2)cc1	11%	36	0%	51*	0%	-16%
O=C(OCC(=O)N1CCc2ccccc21)c1ccc[n+]([O-])c1	-2%	-4	-23%	-6	-2%	0%
SMILES	SARS PLP yeast	Shiga toxin inh	AmpC no deterg	CHX counter	AmpC inh detg	AMA1 RON2 block
Cc1ccc(-c2nc3ccccc3o2)cc1NC(=O)Cc1ccc(Cl)cc1	x	x	x	x	10%	x
O=C(CN1CCc2ccccc2C1)Nc1ccc(Br)cc1	-4%	18	-19%	15	u	-2%
CC(=O)c1cccc(S(=O)(=O)NCC(c2ccco2)N2CCCCC2)c1 (configuration not stated)	-3%	-13	4%	1	-6%	-1%
O=C(C1=C[C@@H](c2csc3ccccc23)C[C@@H](OCc2ccc(CO)cc2)O1)N1CCOCC1	-1%	-7	172%	11*	3%	0%
CCOC(=O)c1c(NC(=O)c2cc(CC)on2)sc(C)c1C	x	x	x	x	12%	x
C(=C\c1ccncc1)/c1ccccc1	-2%	34	-2%	36*	-6%	20%
CC(=O)N1CCCc2cc(S(=O)(=O)N(Cc3ccccc3)C(C)C)ccc21	x	x	x	x	3%	x
Cc1cc(/C=C(\C#N)C(=O)N2CCOCC2)c(C)n1C1CCCC1	-1%	26	47%	26*	6%	-2%
CCOCCc1nn2c(=O)cc(CSCC(=O)Nc3ccc(OC)cc3)nc2s1	-4%	-6	-10%	5	5%	6%
CCOC(=O)c1cccc(-c2c(-c3ccccc3)ncc3cc(OC)c(OC)cc23)c1	1%	x	96%	x	7%	-13%
O=C(NCCc1ccccc1)c1cc2sccc2n1Cc1ccccc1	2%	19	-32%	15	2%	-7%
Cc1ccc(NC(=O)Cn2nnc3ccccc3c2=O)cc1	2%	63	-14%	32*	3%	8%
Nc1ccc(/C=C/c2ccc3ncccc3c2)cc1	-3%	85*	-16%	38*	8%	-2%
CCOCc1nnc(NC(=O)c2cccc(OC)c2)s1	-1%	57*	-20%	25*	7%	-8%
CCOC1=C2[C@@H](CN(S(=O)(=O)c3ccc(C)cc3)[C@H]2c2ccc(CC)cc2)[C@H]2C(=O)N(C)C(=O)[C@H]2C1	x	x	x	x	x	3%
O=S(=O)(c1cccc(Cl)c1)n1c(/C=C/c2ccccc2Cl)nc2ccccc21	x	x	x	x	-6%	x
O=C(NC1CCN(C(=S)Nc2ccc(F)cc2)CC1)c1ccco1	10%	21	-5%	-4	-10%	11%
CCOC(=O)/C=C(C)\C=C\c1c[nH]c2ccccc12	-2%	56*	-38%	30*	0%	-24%
Cc1ccc(Cn2c(C(=O)O)cc3sccc32)cc1	-37%	-3	-4%	-7	u	10%
CC(C)(C)OC(=O)N/N=C\C=C\c1ccc2c(c1)OCO2	-4%	34*	-22%	29*	-4%	13%
Cc1ccc2oc(C(=O)NCC(c3ccco3)N(C)C)c(C)c2c1 (configuration not stated)	2%	75*	18%	41*	u	4%
Cc1ccc(NC(=O)CN2C(=O)N/C(=C/c3ccc(N4CCOCC4)cc3)C2=O)cc1	-5%	17	-13%	15	-6%	10%
